# Source: PubChem BioAssay
# Pf growth 48h: Primary qHTS for delayed death inhibitors of the malarial parasite plastid, 48 hour incubation. P. falciparum luciferase growth in erythrocytes, 48 h. Potency, µM (doses to about 28.7 µM), for inactives: top-dose activity change, negative = inhibition, actives largely listed as inhibitors. 5.9% of 310,000 active. AID 504832, 2011; note: % is set by controls: 0 for no effect and ±100 for the full control effect
#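 Luciferase-expressing parasites in RBCs, 2% Hct / 0.1% parasitemia final; RPMI 1640 + 0.5% Albumax; 37 C, 5% CO2, one generation; luminescence read-out, lower signal = inhibition.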
# NS1 inh: qHTS Assay for Inhibitors of Influenza NS1 Protein Function; Potency, µM (top dose mostly 46.1 µM), without a hit: at the top dose activity, positive = more growth; 0.4% of 270,000 active; AID 2326, 2010; calls by dose curve; note: actives are rising curves; nearly all actives have a fitted effect of over 50% in size
#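 Compounds were scored for reversing the slow growth caused by influenza A NS1 in S. cerevisiae, measured by optical density at 600 nm. Assay medium contained 2% galactose at pH 6.0; NS1-free yeast of the same strain were the positive control.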
# Sm TGR inh: qHTS Assay for the Inhibitors of Schistosoma Mansoni Peroxiredoxins; AID 485364, 2010; purified TGR, DTNB reduction, TNB absorbance 405 nm; 3% of 360,000 active; Potency, µM (highest dose often 114 µM), for inactives: at the top dose activity change, negative = inhibition, actives largely listed as inhibitors; note: % is set by controls: 0 for no effect and ±100 for the full control effect; nearly all actives have a fitted effect of over 60% in size
#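 TGR 20 nM + NADPH 100 uM (dispensed conc.), cpd preinc 15 min RT; start with NADPH (500 uM addition) then DTNB (15 mM addition). Kinetic TNB absorbance, 405 nm filter. Four-parameter Hill fit across titration.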
# AMA1-RON2 inh: qHTS for Inhibitors of AMA1-RON; Towards Development of Antimalarial Drug Lead: Primary Screen; AlphaScreen AMA1-biotinylated RON2 peptide binding; 0.2% of 360,000 active; Potency, µM (doses to about 58.2 µM), for the others: top-dose activity change, negative = inhibition, hits mostly inhibitors; AID 720542, 2013; Plasmodium falciparum AMA1 (3D7) - RON2 peptide interaction;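 note: 0% = vehicle wells and -100% = peptide control; nearly all actives have a fitted effect of over 45% in size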
#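 AMA1 (3D7) with his tag at 25 nM final met compounds first, then biotinylated RON2 peptide at 25 nM; detection used donor plus acceptor beads, 10 µg/mL apiece, read by AlphaScreen after 30 min at room temperature.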
# Pf growth 96h: Primary qHTS for delayed death inhibitors of the malarial parasite plastid, 96 hour incubation. P. falciparum luciferase reporter growth, 96 h. Potency, µM (series often up to 28.7 µM), for the others: at the top dose activity change, negative = inhibition, most hits filed as inhibitors. 6.9% of 320,000 active; note: % is set by controls: 0 for no effect and ±100 for the full control effect
#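 Two parasite generations (96 h, 37 C, 5% CO2) of compound exposure in infected erythrocytes (0.05% parasitemia, 2% hematocrit). Luciferase-reporter P. falciparum; decreased luminescence indicates inhibited growth, aimed at apicoplast-acting delayed death.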
# Numbers without * were called inactive; i = inactive; ? = inconclusive; · = no result given. In the library only some 11% were active in any assay of this set; here they are far more common. Unless noted, calls come from the whole dose curve; as a rule, active = well fitted curve in the direction sought with a large enough effect; inconclusive = small, poorly fitted or top-dose-only effect, or another doubt; inactive = no such curve, though single readings can be large; an effect the other way counts as inactive or inconclusive. Potency is the fitted concentration of half-maximal effect.
SMILES,Pf growth 48h,NS1 inh,Sm TGR inh,AMA1-RON2 inh,Pf growth 96h
CC(C)(C)c1ccc(OCCCN2CCCC2)cc1,-4.6%,-6.2%,6.6%,5.8%,-24.1%
Cc1cc(C)c(C(=O)N(CCN(C)C)CC2CCCN(Cc3ccccc3F)C2)o1 (stereo not given),11.7µM*,8.3%,-15.0%,-11.9%,?
Oc1c(C(Nc2ccccn2)c2ccccn2)ccc2cccnc12 (stereo not given),2.94µM*,-94.4%,22.4µM*,-93.0%,·
CC(=O)c1ccc(OCCCC(=O)Nc2cc(S(=O)(=O)N3CCCCC3)ccc2C)cc1,?,·,-0.3%,-7.9%,13.1µM*
CCCCNC(=O)CSc1nc2n[nH]c(C)c2c(=N)n1-c1cccc(C)c1,·,·,0.8%,·,·
COc1cc(C)cc2oc(=O)c(CC(=O)N3CCN(C(=O)C4COc5ccccc5O4)CC3)c(C)c12 (stereo not given),?,0.5%,-27.0%,-2.1%,0.8%
CCOC(=O)C1CCN(c2ncnc3c2c(-c2ccccc2)cn3-c2ccc(C)c(Cl)c2)CC1,·,·,7.3%,·,·
CCOC(=O)c1cc(S(=O)(=O)N2CCN(c3ccccc3OC)CC2)cn1C,-15.4%,-7.4%,4.5%,-5.3%,33.9%
CCN(CC)c1ccc(C(=O)NNC(=O)CCl)cc1,6.57µM*,·,20µM*,50.8%,?
COC(=O)c1sc2ccccc2c1NC(=O)c1ccc(S(=O)(=O)N2CC(C)CC(C)C2)cc1 (stereo not given),-10.3%,4.5%,0.3%,-3.3%,-15.0%
COc1nccnc1NS(=O)(=O)c1ccc(NC(=S)NC(=O)c2cccnc2)cc1,?,-1.0%,20µM*,-3.5%,?
Clc1ccccc1NN(Cc1ccncc1)c1ccccc1Cl,·,-34.2%,·,-6.4%,·
Cc1ccccc1CC1(CO)CCCN(C(=O)Cc2c(F)ccc(F)c2F)C1 (stereo not given),-1.6%,2.1%,-8.0%,0.0%,0.0%
CCOc1ccc(C(=O)Nc2ccc3nn(-c4ccc(OC)c(Cl)c4)nc3c2)cc1,·,·,5.2%,·,·
CCn1c(SCC(=O)Nc2cc(C)nn2-c2ccccc2)nnc1-c1cccs1,-4.6%,-1.6%,0.2%,4.7%,-9.7%
CCOc1ccc(-c2nc(N)ncc2Oc2cccc(OC)c2)c(O)c1,·,-2.7%,4.0%,-4.4%,?
COc1ccc(OC)c(S(=O)(=O)NCCCc2ccccc2)c1,-1.7%,-23.2%,6.7%,-6.8%,95.4%
Cc1ccc(O)c([C@H](CCN(C(C)C)C(C)C)c2ccccc2)c1,1.69µM*,15.2%,8.1%,-5.1%,-5.7%
Cc1cccc(N2CCN(C(=O)CCS(=O)(=O)c3ccc4c(c3)oc(=O)n4C)CC2)c1C,13.1µM*,-10.0%,-33.6%,8.9%,9.28µM*
O=C(COC(=O)CNC(=O)c1ccc(Cl)cc1Cl)Nc1cccc(S(=O)(=O)N2CCCC2)c1,-3.0%,·,50.1µM*,4.4%,-15.9%
CCN(CC)CCNC(=O)c1ccc2c(c1)NC(=O)c1ccccc1S2,?,-3.5%,-13.0%,2.1%,?
CSc1nc(Oc2ccc3ccccc3c2)c2ccccc2n1,10.4µM*,22.4%,-1.9%,19.6%,?
COc1cc(C2C(C(=O)/C=C/c3ccccc3)=C(O)C(=O)N2c2ccccn2)ccc1O (stereo not given),-0.2%,-1.1%,·,14.9%,9.5%
COCCCn1c(-c2cccc(Cl)c2)nc2c1c(=O)[nH]c(=O)n2Cc1ccccc1,11.7µM*,1.4%,1.7%,-9.1%,10.4µM*
O=C(NC(=S)Nc1ccc(S(=O)(=O)Nc2nccs2)cc1)c1ccc(F)cc1,-2.8%,21.0%,28.2µM*,26.6%,6.8%
CCOC(=O)N1CCN(C(=O)C(=O)NN)CC1,17.1%,1.8%,0.0%,20.0%,13.1%
O=c1[nH]n(CC2COC3(CCCCC3)O2)c(=O)c2ccccc12 (stereo not given),57.6%,-5.6%,-0.7%,2.6%,8.28µM*
COc1ccccc1C1CC(c2c(-c3ccccc3)c3cc(Cl)ccc3[nH]c2=O)=NN1S(C)(=O)=O (stereo not given),11.7µM*,26.3%,-26.9%,-11.4%,?
Cc1oc(C(=O)O)cc1CSCc1cc(C(=O)O)c(C)o1,13.0%,?,44.7µM*,-7.6%,11.0%
O=C(c1ccncc1)N1CCN(S(=O)(=O)c2cccc(Cl)c2)CC1,7.0%,·,-0.1%,11.6%,?
